Inconclusive results are not listed. Activity calls are given as the source filed them. Calls follow the shape of the dose curve; as a rule, active = well fitted curve in the direction sought with a large enough effect; inconclusive = small, poorly fitted or top-dose-only effect, or another doubt; inactive = no such curve, though single readings can be large; an effect the other way counts as inactive or inconclusive.
How the values were obtained:
[1] = qHTS of pediatric cancer cell lines to identify multiple opportunities for drug repurposing: Primary screen for TC32 cells (AID 1347089); also: nearly all actives have a fitted effect of over 60% in size
In short: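 Measured quantity: luminescence from CellTiter-Glo, reflecting metabolically active TC32 cells following 48 h of compound. Curves came straight from multi-point titrations, with 8 or 11 points in primary and 11 in confirmatory screening.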

[2] = qHTS of pediatric cancer cell lines to identify multiple opportunities for drug repurposing: Primary screen for DAOY cells (AID 1347090); also: nearly all actives have a fitted effect of over 55% in size
In short: (§1)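 Viability measured as metabolically active cells via CellTiter-Glo luminescence following 48 hours of compound exposure, 11-point dilutions in confirmatory testing. 500-1,000 cells/well plated 5 hours before dosing; controls were DMSO and 2.3 µM bortezomib.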

[3] = qHTS of pediatric cancer cell lines to identify multiple opportunities for drug repurposing: Primary screen for SJ-GBM2 cells (AID 1347091)
In short: as §1

[4] = qHTS of pediatric cancer cell lines to identify multiple opportunities for drug repurposing: Primary screen for A673 cells (AID 1347092); also: nearly all actives have a fitted effect of over 45% in size
In short: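 Cells are plated, rested 5 h, dosed by pintool, incubated 48 h, then lysed with CellTiter-Glo and read by luminescence. DMSO is the neutral control; bortezomib at 2.3 uM final is the positive control.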

[5] = qHTS of pediatric cancer cell lines to identify multiple opportunities for drug repurposing: Primary screen for SK-N-MC cells (AID 1347093)
In short: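 Metabolically active cells were quantified by ATP-dependent luminescence (CellTiter-Glo, 15 min at room temperature) following 48 h treatment. Cells had been plated at 500-1,000 per well and settled for 5 h beforehand.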

[6] = qHTS of pediatric cancer cell lines to identify multiple opportunities for drug repurposing: Primary screen for BT-37 cells (AID 1347094)
In short: (§2)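 ATP-based luminescence (CellTiter-Glo) quantifies viability after a 48-hour exposure. Compounds are dosed across 8 or 11 final concentrations; DMSO and 2.3 µM bortezomib serve as controls.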

[7] = qHTS of pediatric cancer cell lines to identify multiple opportunities for drug repurposing: Primary screen for NB-EBc1 cells (AID 1347095)
In short: as §2

[8] = qHTS of pediatric cancer cell lines to identify multiple opportunities for drug repurposing: Primary screen for U-2 OS cells (AID 1347096); also: nearly all actives have a fitted effect of over 50% in size
In short: (§3)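 Viability after 48 h compound treatment at 37C, 500-1,000 cells/well, read as ATP luminescence with CellTiter-Glo. Primary screens used 11-point (MIPE, 0.78 nM-46 µM) or 8-point (NPC, 0.59 nM-46 µM) final concentrations; follow-up screens used 11-point dilutions.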

[9] = qHTS of pediatric cancer cell lines to identify multiple opportunities for drug repurposing: Primary screen for Saos-2 cells (AID 1347097); also: nearly all actives have a fitted effect of over 40% in size
In short: as §2

[10] = qHTS of pediatric cancer cell lines to identify multiple opportunities for drug repurposing: Primary screen for SK-N-SH cells (AID 1347098); also: nearly all actives have a fitted effect of over 65% in size
In short: (§4)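 Cells (500-1,000/well) rested 5 h, then received compounds for 48 h; metabolically active cells were measured by CellTiter-Glo luminescence. Final concentrations spanned up to 46 µM (MIPE, 11-point) or 0.59 nM-46 µM (NPC, 8-point) in primary screens, 11-point in follow-ups.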

[11] = qHTS of pediatric cancer cell lines to identify multiple opportunities for drug repurposing: Primary screen for NB1643 cells (AID 1347099); also: nearly all actives have a fitted effect of over 50% in size
In short: as §2

[12] = qHTS of pediatric cancer cell lines to identify multiple opportunities for drug repurposing: Primary screen for LAN-5 cells (AID 1347100)
In short: as §3

[13] = qHTS of pediatric cancer cell lines to identify multiple opportunities for drug repurposing: Primary screen for BT-12 cells (AID 1347101); also: nearly all actives have a fitted effect of over 25% in size
In short: as §4

[14] = qHTS of pediatric cancer cell lines to identify multiple opportunities for drug repurposing: Primary screen for Rh18 cells (AID 1347102); also: nearly all actives have a fitted effect of over 65% in size
In short: as §3

[15] = qHTS of pediatric cancer cell lines to identify multiple opportunities for drug repurposing: Primary screen for OHS-50 cells (AID 1347103); also: nearly all actives have a fitted effect of over 40% in size
In short: as §4

[16] = qHTS of pediatric cancer cell lines to identify multiple opportunities for drug repurposing: Primary screen for RD cells (AID 1347104); also: nearly all actives have a fitted effect of over 55% in size
In short: as §2

[17] = qHTS of pediatric cancer cell lines to identify multiple opportunities for drug repurposing: Primary screen for MG 63 (6-TG R) cells (AID 1347105); also: nearly all actives have a fitted effect of over 50% in size
In short: as §2

[18] = qHTS of pediatric cancer cell lines to identify multiple opportunities for drug repurposing: Primary screen for control Hh wild type fibroblast cells (AID 1347106); also: nearly all actives have a fitted effect of over 55% in size
In short: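 Cells (500-1,000/well) in growth media were settled 5 h at 37 degrees C, then given compounds for 48 h. Viability was read as CellTiter-Glo luminescence. Primary runs used MIPE at 11 points (0.78 nM-46 µM) and NPC at 8 points (0.59 nM-46 µM); follow-ups used 11 points.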

Measured: Potency
Potency is read from the fitted curve at half-maximal effect.

O=c1[nH]nc(Sc2ncc([N+](=O)[O-])s2)n1-c1ccc2c(c1)OCCO2
active: [2] 9.35 µM | [3] 9.35 µM | [4] 3.72 µM | [5] 9.35 µM | [6] 21.7 µM | [7] 2.64 µM | [8] 11.8 µM | [9] 10.5 µM | [10] 12.1 µM | [11] 4.69 µM | [12] 8.33 µM | [13] 17.2 µM | [14] 9.35 µM | [15] 9.68 µM | [16] 13.2 µM | [17] 5.9 µM | [18] 14.8 µM
inactive: [1]

CC(C)[C@H](C(=O)Nc1ccc(C(=O)NO)cc1)c1ccccc1
active: [1] 3.3 µM | [2] 1.87 µM | [3] 0.59 µM | [4] 1.18 µM | [5] 0.469 µM | [6] 2.17 µM | [7] 0.526 µM | [8] 1.18 µM | [9] 1.48 µM | [10] 2.41 µM | [11] 0.418 µM | [13] 3.06 µM | [14] 0.743 µM | [15] 1.22 µM | [17] 2.96 µM | [18] 16.6 µM

CC[C@@H]1C(=O)N(C)c2cnc(Nc3ccc(C(=O)NC4CCC(N5CCN(CC6CC6)CC5)CC4)cc3OC)nc2N1C(C)C (some centres not stated)
active: [1] 0.37 µM | [2] 0.0743 µM | [3] 0.0743 µM | [4] 0.0935 µM | [5] 0.148 µM | [6] 2.43 µM | [7] 0.332 µM | [8] 11.8 µM | [9] 0.526 µM | [10] 0.607 µM | [11] 0.469 µM | [13] 6.11 µM | [14] 6.62 µM | [15] 0.122 µM | [16] 0.187 µM | [17] 11.8 µM

Nc1ccc(S(=O)(=O)Nc2ncccn2)cc1
active: [5] 23.5 µM
not listed: [10]
inactive: all other assays above

CC[C@H]1CN2CCc3cc(OC)c(OC)cc3[C@H]2C[C@@H]1C[C@@H]1NCCc2cc(OC)c(OC)cc21
inactive: [18]
active: [1] 1.17 µM | [2] 0.935 µM | [3] 0.209 µM | [4] 0.118 µM | [5] 0.296 µM | [6] 0.544 µM | [7] 0.935 µM | [8] 1.18 µM | [9] 0.526 µM | [10] 0.341 µM | [11] 0.418 µM | [12] 0.833 µM | [13] 0.193 µM | [14] 2.09 µM | [15] 0.485 µM

CN1CC[C@@H](c2c(O)cc(O)c3c(=O)cc(-c4ccccc4Cl)oc23)[C@@H](O)C1
active: [1] 0.466 µM | [2] 0.187 µM | [3] 0.0526 µM | [4] 0.0935 µM | [5] 0.118 µM | [6] 0.109 µM | [7] 0.0743 µM | [8] 0.296 µM | [10] 0.0764 µM | [13] 0.122 µM | [15] 0.122 µM | [16] 0.235 µM | [17] 0.148 µM

Nc1cc(C(F)(F)F)c(-c2cc(N3CCOCC3)nc(N3CCOCC3)n2)cn1
active: [1] 2.62 µM | [2] 0.372 µM | [3] 0.296 µM | [4] 0.235 µM | [5] 0.0296 µM | [6] 1.53 µM | [7] 0.166 µM | [9] 1.48 µM | [10] 0.482 µM | [11] 0.296 µM | [12] 0.469 µM | [13] 1.22 µM | [14] 0.59 µM | [15] 0.153 µM | [16] 0.743 µM | [17] 0.187 µM

CC(C)CC(=O)Nc1n[nH]c2c1CN(C(=O)C1CCN(C)CC1)C2(C)C
inactive: [14]
active: [1] 5.87 µM | [2] 11.8 µM | [3] 1.48 µM | [4] 0.187 µM | [5] 0.0526 µM | [6] 0.485 µM | [9] 5.26 µM | [13] 2.43 µM | [15] 3.43 µM | [16] 2.35 µM

CC(=O)Nc1nc(C)c(-c2ccc(Cl)c(S(=O)(=O)NCCO)c2)s1
active: [1] 4.15 µM | [2] 5.9 µM | [3] 1.87 µM | [4] 1.87 µM | [5] 0.132 µM | [6] 15.3 µM | [7] 3.72 µM | [9] 2.96 µM | [10] 2.41 µM | [11] 3.32 µM | [12] 5.9 µM | [14] 7.43 µM | [15] 0.544 µM | [17] 1.48 µM

CCC[C@H](NC(=O)C(C#N)=Cc1cccc(Br)n1)c1ccccc1
active: [2] 14.8 µM | [3] 8.33 µM | [4] 9.35 µM | [5] 18.7 µM | [7] 8.33 µM | [9] 33.2 µM | [10] 24.1 µM | [11] 7.43 µM | [12] 14.8 µM | [13] 27.3 µM | [14] 14.8 µM | [15] 12.2 µM | [16] 13.2 µM
inactive: [1] | [8]

Reference: PubChem BioAssay (NCATS)
